{"source": "PubChem BioAssay (EPA / NIEHS)", "note": "Calls of active or inactive are those of the source. The calls were made as follows: active = hit-call score of the fitted dose curve at least 0.9, where 1 is the maximum; inactive = score below 0.9."}
{"test": "ATG_TA_CIS: Attagene CIS-FACTORIAL HepG2 Assay for human TA Basal Promoter (AID 2282964)", "conditions": "HepG2 Attagene CIS-factorial TA basal promoter reporter; actives raise or lower the signal", "in_short": "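Multiplexed mRNA reporter assay, HepG2, 24 h. Reporter cDNA amplified, 6-FAM primer-extended, HpaI-cut, CE-sized; DMSO = negative control and baseline.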"}
{"compound": "CCOc1ccccc1OCC", "outcome": "inactive"}
{"compound": "c1ccc2[nH]ccc2c1", "outcome": "inactive"}
{"compound": "CC(=O)O[C@H](CC(=O)[O-])C[N+](C)(C)C", "outcome": "inactive"}
{"compound": "CCN(CC)c1ccc(C(=C2C=CC(=[N+](CC)CC)C=C2)c2ccc(S(=O)(=O)O)cc2S(=O)(=O)[O-])cc1", "outcome": "inactive"}
{"compound": "CCCCCCCCCCCCCOS(=O)(=O)O", "outcome": "inactive"}
{"compound": "[Ca+2]", "outcome": "inactive"}
{"compound": "c1cc(C(c2ccc(OCC3CO3)cc2)c2ccc(OCC3CO3)cc2)ccc1OCC1CO1", "note": "(configuration not stated)", "AC50": "19.8 µM (active)"}
{"compound": "CCn1c2ccccc2c2cc(N)ccc21", "outcome": "inactive"}
{"compound": "C=C[C@@H](C)CCC=C(C)C", "outcome": "inactive"}
{"compound": "O=C(O)CN(CCN(CC(=O)O)CC(=O)O)CCN(CC(=O)O)CC(=O)O", "outcome": "inactive"}
{"compound": "COC(=O)OC", "outcome": "inactive"}
{"compound": "Cc1c(Cl)c(=O)oc2cc(O)ccc12", "outcome": "inactive"}
{"compound": "O=Cc1ccc(F)cc1", "outcome": "inactive"}
{"compound": "C=C(C)C(=O)O", "outcome": "inactive"}
{"compound": "CC(C)OP(=O)(CP(=O)(OC(C)C)OC(C)C)OC(C)C", "outcome": "inactive"}
{"compound": "CCCCOCCOCCOCCOCCO", "outcome": "inactive"}
{"compound": "COc1ccc(Nc2ccccc2)c(C)c1", "outcome": "inactive"}
{"compound": "CCCC(C)C=O", "note": "(configuration not stated)", "outcome": "inactive"}
{"compound": "CC(=O)Nc1ccccc1O", "outcome": "inactive"}
{"compound": "COc1cc(C(C)(C)C)c(O)c(C(C)(C)C)c1", "outcome": "inactive"}
{"compound": "CCCC(=O)C(C)=O", "outcome": "inactive"}
{"compound": "O=C(O)c1cn(C2CC2)c2cc(N3CCNCC3)c(F)cc2c1=O", "outcome": "inactive"}
{"compound": "Cc1ccc2ccccc2n1", "outcome": "inactive"}
{"compound": "CC(C)=CCCC(C)=CCCC(C)=CCO", "outcome": "inactive"}
{"compound": "O=C(Nc1ccccc1)c1cc([N+](=O)[O-])ccc1Cl", "outcome": "inactive"}
{"compound": "N#Cc1ccccc1", "outcome": "inactive"}
{"compound": "C[C@H]1C[C@@H]2[C@H]([C@@H](O)C[C@@]3(C)[C@H]2CC[C@]3(O)C(=O)CO)[C@@]2(C)C=CC(=O)C=C12", "outcome": "inactive"}
